Here are results for eight molecules from paper PMC5540273 (PLoS ONE, 2017).

Structures are written as SMILES.

Test systems include TYRO3; ULK1; ULK2; ULK3; VRK2; WEE1; WEE2; WNK1; WNK2; WNK3; WNK4.
Settings in all cases: concentration: 1 μM, replicates: in singlicate; n = 1
For experiment [1], the system named is TYK2(JH2domain-pseudokinase).
In the next experiment the test system is T1, VEGFR2.
T1 construct: gene KDR

Another experiment has as its system T2, VPS34.
T2 construct: gene PIK3C3

Another experiment concerns T3, YANK1.
T3 construct: gene STK32A

For a further experiment, the system named is T4, YANK2.
T4 construct: gene STK32B

In another experiment the test system is T5, YANK3.
T5 construct: gene STK32C

A further experiment has as its system T6, YES.
T6 construct: gene YES1

The test system of another experiment is T7, YSK1.
T7 construct: gene STK25

Another experiment has as its system T8, YSK4.
T8 construct: gene MAP3K19
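Note: KINOMEscan kinase panel screen.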

With `CN1CCN(Cc2ccc(NC(=O)Nc3ccc(N(C)c4ccnc(Nc5ccc(CS(C)(=O)=O)cc5)n4)cc3)cc2)CC1.Cl` [GW827654], the “%Inh” value in experiment [1] is on record as 87%; in the experiment with TYRO3, 35%; in the experiment with ULK1, 0%; in the experiment with ULK2 it was 51%; with ULK3, 95.9%; in the experiment on VEGFR2, 99.9%. For the same molecule, the “%Inh” value is given as 42% with VPS34; 65% in the experiment on VRK2; 0% with WEE1; 27% with WEE2; 36% with WNK1; 45% with WNK2. In addition, the “%Inh” value is 42% in the experiment with WNK3; 0% with WNK4; 19% with YANK1; 0% in the experiment with YANK2; 6% with YANK3; 0% in the experiment with YES. Also, the “%Inh” value is listed as 7% in the experiment with YSK1 and 100% in the experiment on YSK4.
In the case of `Cc1ccc(Nc2ccnc(Nc3ccc(C)c(F)c3)n2)cc1O.Cl` [GW582868], the “%Inh” value is recorded as 74% in [1]; 29% with TYRO3; 12% in the experiment with ULK1; 0% in the experiment on ULK2; 10% in the experiment on ULK3; 0% in the experiment with VEGFR2. The “%Inh” value is 0% with VPS34; 48% with VRK2; 0% in the experiment with WEE1; 17% in the experiment on WEE2; 41% in the experiment with WNK1; 12% in the experiment with WNK2. Besides, the “%Inh” value in the experiment with WNK3 is listed as 31%; in the experiment on WNK4, 49%; with YANK1, 1%; with YANK2 it was 0%; in the experiment on YANK3, 1%; in the experiment with YES, 53%. In addition, the “%Inh” value in the experiment on YSK1 is on record as 0%; in the experiment on YSK4 it was 25%.
As for `CN(c1ccc2c(c1)nc(NCc1ccccc1)n2C)c1ccnc(Nc2ccc(CS(C)(=O)=O)cc2)n1.Cl` [GW811603], the “%Inh” value in [1] came to 0%; with TYRO3, 0%; with ULK1, 0%; in the experiment on ULK2 it was 16%; in the experiment on ULK3, 9%; in the experiment on VEGFR2, 99.5%. For the same molecule, the “%Inh” value is given as 40% in the experiment on VPS34; 100% in the experiment on VRK2; 0% in the experiment on WEE1; 29% in the experiment with WEE2; 0% in the experiment on WNK1; 2% with WNK2. Also, the “%Inh” value was found to be 11% in the experiment with WNK3; 0% in the experiment with WNK4; 0% in the experiment with YANK1; 0% in the experiment with YANK2; 0% with YANK3; 0% with YES. Also, the “%Inh” value is 0% in the experiment with YSK1 and 97.3% in the experiment on YSK4.
Turning to `CCOc1nccc(-c2c(-c3ccc(F)cc3)ncn2C2CCNCC2)n1` [SB-249175], the “%Inh” value amounted to 36% in [1]; 15% in the experiment on TYRO3; 28% with ULK1; 34% with ULK2; 26% in the experiment on ULK3; 13% in the experiment with VEGFR2. Also, the “%Inh” value with VPS34 amounted to 24%; with VRK2 it was 51%; in the experiment on WEE1, 0%; in the experiment on WEE2, 18%; in the experiment on WNK1, 25%; in the experiment on WNK2, 4%. Moreover, the “%Inh” value in the experiment with WNK3 turned out to be 4%; in the experiment with WNK4 it was 0%; in the experiment with YANK1, 52%; in the experiment with YANK2 it was 36%; with YANK3 it was 0%; in the experiment on YES, 0%. Moreover, the results for the “%Inh” value in the experiment on YSK1 and in the experiment with YSK4 were 2% and 37%, respectively.
Consider `O=C(Nc1n[nH]c2nc(-c3ccccc3O)ccc12)C1CC1` [SB-711880], for which the “%Inh” value in experiment [1] is on record as 6%; with TYRO3, 0%; with ULK1 it was 0%; in the experiment with ULK2, 0%; in the experiment with ULK3, 16%; in the experiment with VEGFR2 it was 0%. In addition, the “%Inh” value in the experiment with VPS34 is recorded as 0%; with VRK2 it was 0%; in the experiment on WEE1, 0%; in the experiment on WEE2, 79%; in the experiment on WNK1, 0%; in the experiment with WNK2, 30%. The “%Inh” value in the experiment on WNK3, with WNK4, in the experiment with YANK1, in the experiment on YANK2, in the experiment on YANK3 and in the experiment with YES was 0% throughout. Moreover, the results for the “%Inh” value in the experiment on YSK1 and with YSK4 were 0% and 70%, respectively.
`COc1cccc(NC(=O)NCCNc2ccnc(Nc3ccc(F)cc3)n2)c1` [GSK1379879]: the “%Inh” value turned out to be 48% in [1]; 0% in the experiment with TYRO3; 13% in the experiment with ULK1; 0% in the experiment with ULK2; 26% in the experiment with ULK3; 0% in the experiment on VEGFR2. The “%Inh” value in the experiment with VPS34 is on record as 0%; in the experiment with VRK2, 0%; in the experiment with WEE1, 31%; with WEE2, 6%; in the experiment on WNK1 it was 5%; with WNK2, 22%. Further, the “%Inh” value in the experiment with WNK3 amounted to 22%; in the experiment on WNK4, 46%; with YANK1, 0%; with YANK2, 0%; in the experiment with YANK3, 0%; with YES it was 0%. The entries for the “%Inh” value in the experiment with YSK1 and in the experiment on YSK4 were 0% and 44%, respectively.
Take `c1ccc(Oc2ccc(Nc3ccnc4cc(-c5ccc(CN6CCCCC6)o5)ccc34)cc2)nc1` [GW567143]: the “%Inh” value in [1] is 17%; in the experiment on TYRO3, 26%; in the experiment with ULK1, 0%; in the experiment with ULK2 it was 0%; with ULK3 it was 15%; in the experiment on VEGFR2 it was 24%. The “%Inh” value with VPS34 turned out to be 0%; in the experiment on VRK2 it was 14%; in the experiment with WEE1 it was 8%; in the experiment on WEE2, 13%; in the experiment with WNK1, 2%; with WNK2, 39%. Besides, the “%Inh” value in the experiment with WNK3 amounted to 24%; in the experiment on WNK4, 25%; in the experiment with YANK1, 0%; with YANK2, 0%; in the experiment on YANK3 it was 17%; in the experiment with YES, 51%. Further, the “%Inh” value in the experiment with YSK1 is reported as 0%; in the experiment with YSK4, 32%.
Regarding `CC(C)c1nc(-c2ccc(F)c(NS(=O)(=O)c3c(F)cccc3F)c2)c(-c2ccnc(Nc3ccc(N4CCOCC4)nc3)n2)s1` [GSK1804250], the “%Inh” value in experiment [1] is reported as 0%; in the experiment with TYRO3, 86%; in the experiment on ULK1 it was 9%; with ULK2, 19%; with ULK3, 50%; in the experiment with VEGFR2 it was 47%. The “%Inh” value with VPS34 came to 0%; in the experiment on VRK2 it was 11%; in the experiment with WEE1, 5%; with WEE2 it was 16%; with WNK1 it was 7%; in the experiment with WNK2, 0%. The “%Inh” value in the experiment with WNK3 worked out at 0%; in the experiment with WNK4 it was 31%; with YANK1, 42%; in the experiment with YANK2, 71%; with YANK3, 15%; with YES it was 99.2%. Further, the “%Inh” value with YSK1 was 32%; with YSK4, 40%.
